The term residual activity denotes the signal under treatment as a percentage of the control signal.

The target of experiment [1] is Homeodomain-interacting protein kinase 3 (Homo sapiens) (UniProt Q9H422). The conditions noted are these: at 10 µM.
Experiment [2] addresses T1, Serine/threonine-protein kinase haspin (Homo sapiens) (UniProt Q8TF76).
T1 sequence (whole entry): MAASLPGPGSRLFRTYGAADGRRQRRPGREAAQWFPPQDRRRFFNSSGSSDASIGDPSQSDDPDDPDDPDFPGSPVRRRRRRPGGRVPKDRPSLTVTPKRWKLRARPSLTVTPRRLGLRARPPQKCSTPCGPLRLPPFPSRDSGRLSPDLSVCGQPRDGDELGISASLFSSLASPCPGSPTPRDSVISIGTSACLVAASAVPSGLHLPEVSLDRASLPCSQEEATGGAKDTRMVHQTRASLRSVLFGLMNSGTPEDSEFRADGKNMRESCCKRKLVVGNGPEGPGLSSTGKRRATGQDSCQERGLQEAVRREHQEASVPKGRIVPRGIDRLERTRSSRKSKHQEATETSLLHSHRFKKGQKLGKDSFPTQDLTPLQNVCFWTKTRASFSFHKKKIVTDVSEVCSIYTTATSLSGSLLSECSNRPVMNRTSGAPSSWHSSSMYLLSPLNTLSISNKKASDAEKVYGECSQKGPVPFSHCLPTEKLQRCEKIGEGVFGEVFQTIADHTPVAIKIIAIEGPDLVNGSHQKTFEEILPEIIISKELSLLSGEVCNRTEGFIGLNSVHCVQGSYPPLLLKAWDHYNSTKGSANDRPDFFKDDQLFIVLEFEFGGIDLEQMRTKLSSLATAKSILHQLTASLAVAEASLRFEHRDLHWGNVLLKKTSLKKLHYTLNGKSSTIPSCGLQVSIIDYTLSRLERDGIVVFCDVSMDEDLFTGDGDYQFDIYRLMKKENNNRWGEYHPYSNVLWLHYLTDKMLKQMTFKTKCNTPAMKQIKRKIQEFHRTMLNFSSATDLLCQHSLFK
The conditions noted are these: at 1 µM.

Experiment [3] has as its target T1, Serine/threonine-protein kinase haspin (Homo sapiens). The conditions noted are these: at 10 µM.
Experiment [4] concerns the target Tyrosine-protein kinase HCK (Homo sapiens) (UniProt P08631). The conditions noted are these: at 1 µM.
For experiment [5] the target is unchanged. As to conditions: at 10 µM.
For experiment [6] the target is unchanged. As to conditions: at 1 µM. The source holds these as a separate data set.
For experiment [7] the target is unchanged. The conditions noted are these: at 10 µM. The source holds these as a separate data set.
Experiment [8] concerns the target Insulin-like growth factor 1 receptor (Homo sapiens) (UniProt P08069). The conditions noted are these: at 1 µM.
The target is the same in experiment [9]. As to conditions: at 10 µM.
The target of experiment [10] is T2, Protein kinase C zeta type (Homo sapiens) (UniProt Q05513).
T2 sequence (whole entry): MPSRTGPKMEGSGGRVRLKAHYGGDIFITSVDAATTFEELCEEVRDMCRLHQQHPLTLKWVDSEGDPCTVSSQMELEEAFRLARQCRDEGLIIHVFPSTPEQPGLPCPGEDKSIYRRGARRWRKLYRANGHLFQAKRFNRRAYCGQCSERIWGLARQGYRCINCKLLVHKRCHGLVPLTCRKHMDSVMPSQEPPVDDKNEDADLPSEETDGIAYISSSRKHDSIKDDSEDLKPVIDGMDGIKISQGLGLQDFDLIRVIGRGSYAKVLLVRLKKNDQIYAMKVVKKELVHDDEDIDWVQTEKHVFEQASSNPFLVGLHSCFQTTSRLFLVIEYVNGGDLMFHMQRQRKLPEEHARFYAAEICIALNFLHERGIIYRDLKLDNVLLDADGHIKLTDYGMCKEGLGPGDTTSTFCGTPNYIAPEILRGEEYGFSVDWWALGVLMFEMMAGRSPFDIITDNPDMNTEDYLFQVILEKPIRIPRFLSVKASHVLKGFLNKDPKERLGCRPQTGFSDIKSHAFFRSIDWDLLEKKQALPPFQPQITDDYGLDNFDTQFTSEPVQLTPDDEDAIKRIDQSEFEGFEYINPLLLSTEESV
The conditions noted are these: at 10 µM.

Homeodomain-interacting protein kinase 3 (Homo sapiens), sequence (Q9H422 whole entry, looked up): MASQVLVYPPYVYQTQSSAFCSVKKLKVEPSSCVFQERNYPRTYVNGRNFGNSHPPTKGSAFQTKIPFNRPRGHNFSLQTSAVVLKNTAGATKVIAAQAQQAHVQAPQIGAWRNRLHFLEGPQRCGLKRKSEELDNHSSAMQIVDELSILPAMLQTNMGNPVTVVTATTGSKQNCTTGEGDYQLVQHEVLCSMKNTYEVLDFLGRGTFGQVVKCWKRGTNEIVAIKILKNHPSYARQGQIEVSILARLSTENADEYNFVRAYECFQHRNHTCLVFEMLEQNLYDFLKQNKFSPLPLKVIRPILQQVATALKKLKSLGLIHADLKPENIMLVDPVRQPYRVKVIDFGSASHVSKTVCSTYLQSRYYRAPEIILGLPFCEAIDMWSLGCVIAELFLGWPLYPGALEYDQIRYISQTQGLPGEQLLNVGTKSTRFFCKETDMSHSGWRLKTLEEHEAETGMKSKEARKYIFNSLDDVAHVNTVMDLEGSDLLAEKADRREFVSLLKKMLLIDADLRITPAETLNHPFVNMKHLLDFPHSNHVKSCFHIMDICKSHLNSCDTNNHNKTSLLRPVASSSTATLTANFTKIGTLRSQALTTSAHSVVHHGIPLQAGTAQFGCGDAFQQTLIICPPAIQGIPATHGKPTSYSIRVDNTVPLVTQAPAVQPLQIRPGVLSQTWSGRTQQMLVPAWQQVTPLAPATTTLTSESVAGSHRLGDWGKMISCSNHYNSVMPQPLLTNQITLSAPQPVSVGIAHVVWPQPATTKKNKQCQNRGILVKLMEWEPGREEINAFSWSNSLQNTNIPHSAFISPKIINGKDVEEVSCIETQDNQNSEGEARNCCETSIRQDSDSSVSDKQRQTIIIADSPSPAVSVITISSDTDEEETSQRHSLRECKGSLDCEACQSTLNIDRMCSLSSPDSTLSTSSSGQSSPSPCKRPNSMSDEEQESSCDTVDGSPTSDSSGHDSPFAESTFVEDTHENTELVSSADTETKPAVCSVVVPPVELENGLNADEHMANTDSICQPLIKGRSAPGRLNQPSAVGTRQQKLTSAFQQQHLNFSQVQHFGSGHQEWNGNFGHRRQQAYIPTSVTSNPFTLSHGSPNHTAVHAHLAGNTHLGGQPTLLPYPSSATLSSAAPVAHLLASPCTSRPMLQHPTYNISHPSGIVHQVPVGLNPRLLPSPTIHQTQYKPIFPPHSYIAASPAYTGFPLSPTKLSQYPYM
Tyrosine-protein kinase HCK (Homo sapiens), sequence (P08631 2-526 limits assumed): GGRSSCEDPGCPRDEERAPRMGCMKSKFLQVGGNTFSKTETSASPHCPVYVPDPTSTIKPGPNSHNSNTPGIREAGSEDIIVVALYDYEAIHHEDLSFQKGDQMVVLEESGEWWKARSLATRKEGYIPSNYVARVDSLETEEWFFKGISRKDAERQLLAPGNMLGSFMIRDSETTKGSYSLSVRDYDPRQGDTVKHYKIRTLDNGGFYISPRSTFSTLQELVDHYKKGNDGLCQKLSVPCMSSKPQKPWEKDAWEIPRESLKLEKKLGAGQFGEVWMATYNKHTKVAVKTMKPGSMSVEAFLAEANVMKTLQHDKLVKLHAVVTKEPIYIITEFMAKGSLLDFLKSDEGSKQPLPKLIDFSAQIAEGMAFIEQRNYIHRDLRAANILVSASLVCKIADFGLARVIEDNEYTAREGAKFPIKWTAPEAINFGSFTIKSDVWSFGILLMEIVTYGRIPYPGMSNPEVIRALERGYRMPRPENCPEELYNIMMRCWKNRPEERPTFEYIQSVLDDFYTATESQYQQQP
Insulin-like growth factor 1 receptor (Homo sapiens), sequence (P08069 31-736 limits assumed): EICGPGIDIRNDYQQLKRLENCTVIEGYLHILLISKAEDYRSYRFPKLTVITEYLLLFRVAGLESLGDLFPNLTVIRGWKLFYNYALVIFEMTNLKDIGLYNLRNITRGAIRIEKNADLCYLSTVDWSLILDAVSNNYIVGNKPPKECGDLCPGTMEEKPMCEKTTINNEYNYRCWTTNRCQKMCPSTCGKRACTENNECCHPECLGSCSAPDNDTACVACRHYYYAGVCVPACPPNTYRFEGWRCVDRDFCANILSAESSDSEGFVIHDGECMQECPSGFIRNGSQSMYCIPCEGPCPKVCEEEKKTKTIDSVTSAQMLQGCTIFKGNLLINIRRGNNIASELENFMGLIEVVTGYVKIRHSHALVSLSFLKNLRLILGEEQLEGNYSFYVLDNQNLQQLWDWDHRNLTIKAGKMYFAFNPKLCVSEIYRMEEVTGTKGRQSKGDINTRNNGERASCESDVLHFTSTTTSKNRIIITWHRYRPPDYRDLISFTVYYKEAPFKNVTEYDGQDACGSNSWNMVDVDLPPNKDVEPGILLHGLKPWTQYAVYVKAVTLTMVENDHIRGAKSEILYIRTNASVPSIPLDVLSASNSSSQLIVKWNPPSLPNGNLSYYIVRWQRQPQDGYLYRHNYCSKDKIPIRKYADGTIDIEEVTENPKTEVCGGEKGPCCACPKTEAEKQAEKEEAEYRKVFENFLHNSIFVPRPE
Insulin-like growth factor 1 receptor (Homo sapiens), sequence (P08069 741-1367 limits assumed): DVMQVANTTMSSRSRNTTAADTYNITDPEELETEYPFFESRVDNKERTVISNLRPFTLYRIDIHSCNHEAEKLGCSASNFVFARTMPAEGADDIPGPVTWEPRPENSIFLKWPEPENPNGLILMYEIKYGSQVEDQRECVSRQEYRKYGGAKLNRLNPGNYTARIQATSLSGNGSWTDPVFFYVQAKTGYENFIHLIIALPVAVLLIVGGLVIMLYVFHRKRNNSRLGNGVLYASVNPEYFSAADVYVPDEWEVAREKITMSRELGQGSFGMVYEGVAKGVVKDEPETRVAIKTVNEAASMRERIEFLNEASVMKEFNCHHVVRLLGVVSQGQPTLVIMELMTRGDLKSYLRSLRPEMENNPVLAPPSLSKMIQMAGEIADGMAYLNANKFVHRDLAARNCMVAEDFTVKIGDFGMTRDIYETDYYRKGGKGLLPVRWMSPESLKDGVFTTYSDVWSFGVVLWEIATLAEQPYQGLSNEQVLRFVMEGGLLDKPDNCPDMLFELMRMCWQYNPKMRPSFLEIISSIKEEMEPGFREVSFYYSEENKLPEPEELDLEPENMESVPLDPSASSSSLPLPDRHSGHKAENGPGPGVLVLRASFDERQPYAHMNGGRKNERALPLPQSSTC

Consider `O=[N+]([O-])c1ccc(-c2nc(-c3ccc(F)cc3)c(-c3ccncc3)[nH]2)cc1`, for which the residual activity is 109% in [1]; 86% in [2]; 77% in experiment [3]; 77% in [4]; 29% in [5]; 97% in experiment [6]. Further, the residual activity in experiment [7] stood at 97%; in [8], 114%; in experiment [9] it was 141%; in experiment [10], 103%.
Take `Oc1ccc(Nc2nc(-c3ccc(Cl)cc3)cs2)cc1`: the residual activity in experiment [1] is 85%; in experiment [2], 88%; in experiment [3] it was 84%; in [4], 89%; in experiment [5], 69%; in [6] it was 97%. Besides, the residual activity in [7] was 86%; in [8], 120%; in experiment [9], 101%; in experiment [10], 87%.
For the compound `N#C/C(=C(\N)Sc1ccc(N)cc1)c1ccccc1C(F)(F)F`, the residual activity came out at 86% in experiment [1]; 108% in experiment [2]; 116% in experiment [3]; 67% in experiment [4]; 41% in experiment [5]; 99% in [6]. Further, the residual activity was determined as 108% in [7], 99% in experiment [8], 123% in experiment [9] and 105% in experiment [10].
Regarding `Cc1nc2cc3nc(-c4cccs4)cnc3cc2n1C`, the residual activity in [1] was found to be 97%; in experiment [2] it was 123%; in [3] it was 79%; in experiment [4], 92%; in experiment [5], 67%; in [6], 90%. The residual activity in experiment [7] was determined as 34%; in experiment [8], 141%; in experiment [9] it was 61%; in [10], 109%.
As for `O=C1NC(=O)c2cc(Nc3ccc(F)cc3)c(Nc3ccc(F)cc3)cc21`, the residual activity came to 99% in experiment [1]; 103% in experiment [2]; 41% in experiment [3]; 63% in experiment [4]; 21% in [5]; 87% in experiment [6]. The residual activity in experiment [7] is 49%; in experiment [8], 102%; in [9], 108%; in [10], 101%.
Regarding `O=C(Nc1cccc(Nc2cc(Nc3cccc(C(F)(F)F)c3)ncn2)c1)C1CC1`, the residual activity in experiment [1] is 102%; in [2], 110%; in [3], 82%; in [4], 96%; in experiment [5], 52%; in experiment [6], 98%. Moreover, the residual activity in experiment [7] is 83%; in experiment [8] it was 141%; in [9], 115%; in [10], 87%.
Regarding `COc1ccc(OC)c2c(=S)c3ccccc3[nH]c12`, the residual activity in experiment [1] is 73%; in experiment [2], 114%; in experiment [3], 56%; in experiment [4], 85%; in experiment [5] it was 70%; in [6], 101%. Besides, the residual activity in experiment [7] was 95%; in experiment [8], 103%; in experiment [9], 136%; in experiment [10], 86%.
In the case of `COc1ccc(C(=O)Nc2sc3c(c2C(N)=O)CCCC3)cc1OC`, the residual activity in experiment [1] came to 97%; in [2] it was 109%; in experiment [3], 93%; in [4], 66%; in experiment [5], 70%; in [6] it was 95%. For the same compound, the residual activity in experiment [7] was determined as 94%; in experiment [8] it was 115%; in [9] it was 74%; in [10], 109%.
`Cc1ccc(S(=O)(=O)/C=C/C#N)cc1`: the residual activity came out at 98% in experiment [1]; 94% in [2]; 102% in [3]; 87% in experiment [4]; 82% in experiment [5]; 98% in experiment [6]. The residual activity in [7] turned out to be 97%; in experiment [8], 75%; in [9] it was 107%; in experiment [10] it was 96%.
With `O=C1NC(=O)/C(=C\c2ccc3nccnc3c2)S1`, the residual activity in experiment [1] was 7%; in [2], 27%; in experiment [3] it was 3%; in [4], 76%; in experiment [5], 57%; in experiment [6], 105%. Besides, the residual activity in [7] was 90%; in [8], 147%; in [9] it was 114%; in experiment [10], 108%.
`Cn1nc2c3c(cccc31)C(=O)c1ccccc1-2`: the residual activity in experiment [1] was determined as 90%; in [2] it was 41%; in experiment [3], 2%; in experiment [4], 72%; in experiment [5], 53%; in experiment [6], 96%. Besides, the residual activity in experiment [7] was found to be 92%; in experiment [8] it was 111%; in [9], 106%; in experiment [10], 106%.
For the compound `O=C1c2ccccc2-[n+]2ccc3c([nH]c4ccccc43)c21`, the residual activity in experiment [1] turned out to be 87%; in [2] it was 73%; in experiment [3] it was 107%; in experiment [4], 80%; in experiment [5], 57%; in experiment [6], 89%. The residual activity was found to be 83% in [7], 59% in [8], 67% in experiment [9] and 102% in experiment [10].
Take `c1ccc(-c2n[nH]cc2-c2ccnc3ccccc23)nc1`: the residual activity came out at 98% in experiment [1]; 71% in experiment [2]; 49% in experiment [3]; 86% in [4]; 72% in experiment [5]; 100% in [6]. In addition, the residual activity in experiment [7] came out at 69%; in [8], 131%; in experiment [9], 133%; in [10] it was 123%.
With `CN(C)c1ccc(/C=C2\C(=O)Nc3ccccc32)cc1`, the residual activity in experiment [1] is 94%; in experiment [2] it was 83%; in experiment [3], 46%; in experiment [4], 76%; in [5], 32%; in experiment [6], 102%. Moreover, the residual activity in experiment [7] was determined as 77%; in [8], 146%; in [9] it was 139%; in experiment [10], 101%.
Take `Ic1cccc(CSc2nnc(-c3ccncc3)o2)c1`: the residual activity in experiment [1] stood at 100%; in experiment [2], 104%; in experiment [3], 85%; in experiment [4] it was 74%; in experiment [5], 56%; in [6], 85%. The residual activity in experiment [7] was 89%; in experiment [8], 96%; in experiment [9], 124%; in experiment [10] it was 98%.
As to `COc1ccc(S(=O)(=O)N(CCO)c2ccccc2CN(C)C/C=C/c2ccc(Cl)cc2)cc1`, the residual activity in experiment [1] was 102%; in experiment [2], 82%; in experiment [3], 49%; in experiment [4], 87%; in [5], 45%; in [6] it was 98%. In addition, the residual activity in experiment [7] amounted to 90%; in experiment [8], 121%; in experiment [9], 114%.
`O=C1Nc2ccccc2/C1=C1/Nc2ccccc2/C1=N\OCCC(O)CO` (centres undefined): the residual activity worked out at 56% in [1]; 13% in [2]; 11% in experiment [3]; 4% in experiment [4]; 0% in [5]; 8% in [6]. Besides, the residual activity in experiment [7] came to 7%; in experiment [8] it was 25%; in experiment [9], 2%; in [10], 104%.

The values are drawn from ChEMBL document CHEMBL2218924, “A broad activity screen in support of a chemogenomic map for kinase signalling research and drug discovery” (Biochem J, 2013).
